# ChEMBL document CHEMBL1961873, “Compounds: GSK PKIS; Assays: Nanosyn kinase panel” (2012)
# Where “and” joins values, the source holds several entries; their conditions need not be identical. Equal entries are not always repeated.
# Columns and labels:
# [1] = biological target: Serine/threonine-protein kinase pim-2 (Homo sapiens) (UniProt Q9P1W9); conditions: at 1 µM;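 further: each value is a mean of the inhibition measurements against the kinase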
# [2] = biological target: Serine/threonine-protein kinase pim-3 (Homo sapiens) (UniProt Q86V86); conditions: at 0.1 µM
# [3] = biological target: Serine/threonine-protein kinase pim-3 (Homo sapiens) (UniProt Q86V86); conditions: at 1 µM
# [4] = biological target: T1, MAP kinase-activated protein kinase 5 (Homo sapiens) (UniProt Q8IW41); conditions: at 0.1 µM
# T1 sequence (whole entry): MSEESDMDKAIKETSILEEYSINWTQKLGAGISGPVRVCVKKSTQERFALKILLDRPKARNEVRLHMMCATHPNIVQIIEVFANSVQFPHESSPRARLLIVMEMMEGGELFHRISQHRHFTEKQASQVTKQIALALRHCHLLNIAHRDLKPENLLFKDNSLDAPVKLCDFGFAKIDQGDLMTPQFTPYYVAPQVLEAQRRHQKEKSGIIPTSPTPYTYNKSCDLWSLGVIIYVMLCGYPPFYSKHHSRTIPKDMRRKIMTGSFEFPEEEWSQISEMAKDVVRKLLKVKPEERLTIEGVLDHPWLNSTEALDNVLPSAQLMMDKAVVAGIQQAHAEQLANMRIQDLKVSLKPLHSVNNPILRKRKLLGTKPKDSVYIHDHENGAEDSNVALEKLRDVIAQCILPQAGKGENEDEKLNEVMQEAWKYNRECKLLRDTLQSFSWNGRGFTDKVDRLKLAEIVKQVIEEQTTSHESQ
# [5] = biological target: T1, MAP kinase-activated protein kinase 5 (Homo sapiens); conditions: at 1 µM
# [6] = biological target: Serine/threonine-protein kinase SIK1 (Homo sapiens) (UniProt P57059); conditions: at 0.1 µM
# [7] = biological target: Serine/threonine-protein kinase SIK1 (Homo sapiens) (UniProt P57059); conditions: at 1 µM
# [8] = biological target: Serine/threonine-protein kinase SIK2 (Homo sapiens) (UniProt Q9H0K1); conditions: at 0.1 µM
# [9] = biological target: Serine/threonine-protein kinase SIK2 (Homo sapiens) (UniProt Q9H0K1); conditions: at 1 µM
# [10] = biological target: T2, Serine/threonine-protein kinase TBK1 (Homo sapiens) (UniProt Q9UHD2); conditions: at 0.1 µM
# T2 sequence (whole entry): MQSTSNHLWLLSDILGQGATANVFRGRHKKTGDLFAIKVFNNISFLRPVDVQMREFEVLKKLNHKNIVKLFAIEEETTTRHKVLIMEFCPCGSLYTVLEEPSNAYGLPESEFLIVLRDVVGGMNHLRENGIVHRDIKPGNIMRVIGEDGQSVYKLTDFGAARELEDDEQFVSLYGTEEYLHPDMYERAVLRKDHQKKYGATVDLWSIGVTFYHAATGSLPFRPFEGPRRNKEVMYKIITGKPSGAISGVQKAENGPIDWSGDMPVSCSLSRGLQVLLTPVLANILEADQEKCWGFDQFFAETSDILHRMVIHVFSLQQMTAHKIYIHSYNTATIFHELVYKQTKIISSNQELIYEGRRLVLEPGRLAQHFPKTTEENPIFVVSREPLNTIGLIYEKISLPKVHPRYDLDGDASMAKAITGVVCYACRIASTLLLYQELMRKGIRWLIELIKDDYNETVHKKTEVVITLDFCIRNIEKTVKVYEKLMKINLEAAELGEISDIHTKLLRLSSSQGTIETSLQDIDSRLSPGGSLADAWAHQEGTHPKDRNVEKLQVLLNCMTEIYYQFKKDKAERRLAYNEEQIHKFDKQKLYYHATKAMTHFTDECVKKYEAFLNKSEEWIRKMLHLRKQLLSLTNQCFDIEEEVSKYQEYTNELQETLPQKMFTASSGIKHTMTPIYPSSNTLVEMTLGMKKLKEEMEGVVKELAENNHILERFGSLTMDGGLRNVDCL
# [11] = biological target: T2, Serine/threonine-protein kinase TBK1 (Homo sapiens); conditions: at 1 µM
# [12] = biological target: T3, Testis-specific serine/threonine-protein kinase 1 (Homo sapiens) (UniProt Q9BXA7); conditions: at 0.1 µM
# T3 sequence (whole entry): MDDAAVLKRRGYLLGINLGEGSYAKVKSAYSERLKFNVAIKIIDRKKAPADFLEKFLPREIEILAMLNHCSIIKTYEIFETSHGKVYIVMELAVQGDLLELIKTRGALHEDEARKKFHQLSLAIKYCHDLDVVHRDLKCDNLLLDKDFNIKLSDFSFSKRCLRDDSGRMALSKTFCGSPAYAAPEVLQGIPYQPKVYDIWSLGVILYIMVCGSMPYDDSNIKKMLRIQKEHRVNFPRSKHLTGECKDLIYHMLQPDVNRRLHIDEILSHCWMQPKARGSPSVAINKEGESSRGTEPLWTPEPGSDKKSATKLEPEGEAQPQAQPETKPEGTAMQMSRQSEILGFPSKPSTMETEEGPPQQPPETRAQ
# [13] = biological target: T3, Testis-specific serine/threonine-protein kinase 1 (Homo sapiens); conditions: at 1 µM
# [14] = biological target: T4, Testis-specific serine/threonine-protein kinase 2 (Homo sapiens) (UniProt Q96PF2); conditions: at 0.1 µM
# T4 sequence (whole entry): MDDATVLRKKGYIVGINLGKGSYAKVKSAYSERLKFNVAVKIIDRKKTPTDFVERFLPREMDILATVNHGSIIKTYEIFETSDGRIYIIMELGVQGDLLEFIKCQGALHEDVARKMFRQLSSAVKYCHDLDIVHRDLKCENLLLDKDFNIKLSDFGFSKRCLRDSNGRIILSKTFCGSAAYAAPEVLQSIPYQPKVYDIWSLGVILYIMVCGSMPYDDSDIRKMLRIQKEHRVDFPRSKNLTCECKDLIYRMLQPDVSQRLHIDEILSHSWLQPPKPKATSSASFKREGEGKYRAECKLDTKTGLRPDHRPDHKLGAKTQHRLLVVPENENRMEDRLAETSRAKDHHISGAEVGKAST
# [15] = biological target: T4, Testis-specific serine/threonine-protein kinase 2 (Homo sapiens); conditions: at 1 µM
# [16] = biological target: Casein kinase I isoform alpha (Homo sapiens) (UniProt P48729); conditions: at 0.1 µM
# [17] = biological target: Casein kinase I isoform alpha (Homo sapiens) (UniProt P48729); conditions: at 1 µM
# [18] = biological target: Casein kinase I isoform gamma-1 (Homo sapiens) (UniProt Q9HCP0); conditions: at 0.1 µM
# [19] = biological target: Casein kinase I isoform gamma-1 (Homo sapiens) (UniProt Q9HCP0); conditions: at 1 µM
# [20] = biological target: Casein kinase I isoform gamma-2 (Homo sapiens) (UniProt P78368); conditions: at 0.1 µM;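 further: values are mean inhibition figures reported as part of the GSK PKIS dataset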
# Sequence of Casein kinase I isoform gamma-2 (Homo sapiens) (P78368 whole entry, looked up, canonical isoform): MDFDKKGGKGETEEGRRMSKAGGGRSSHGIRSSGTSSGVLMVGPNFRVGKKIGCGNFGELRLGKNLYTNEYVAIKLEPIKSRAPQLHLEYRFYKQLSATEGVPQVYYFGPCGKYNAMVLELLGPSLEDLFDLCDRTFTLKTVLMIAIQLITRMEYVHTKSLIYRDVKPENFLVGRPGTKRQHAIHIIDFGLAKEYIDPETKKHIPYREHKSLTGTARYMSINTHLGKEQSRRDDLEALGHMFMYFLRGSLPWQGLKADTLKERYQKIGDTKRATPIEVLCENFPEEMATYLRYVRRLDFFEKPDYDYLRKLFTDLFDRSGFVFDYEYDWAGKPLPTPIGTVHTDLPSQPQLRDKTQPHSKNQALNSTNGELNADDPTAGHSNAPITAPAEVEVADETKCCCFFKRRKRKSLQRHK
# Sequence of Casein kinase I isoform alpha (Homo sapiens) (P48729 2-337 limits assumed): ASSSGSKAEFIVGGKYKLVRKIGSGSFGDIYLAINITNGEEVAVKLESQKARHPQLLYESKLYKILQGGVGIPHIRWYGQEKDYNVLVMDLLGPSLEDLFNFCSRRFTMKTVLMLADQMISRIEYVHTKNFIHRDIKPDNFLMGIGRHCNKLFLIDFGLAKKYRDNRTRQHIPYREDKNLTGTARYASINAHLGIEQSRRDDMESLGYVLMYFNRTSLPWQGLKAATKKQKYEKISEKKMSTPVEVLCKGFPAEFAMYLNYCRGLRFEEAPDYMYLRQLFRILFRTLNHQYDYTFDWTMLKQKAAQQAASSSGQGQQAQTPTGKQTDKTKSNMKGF
# Sequence of Serine/threonine-protein kinase SIK1 (Homo sapiens) (P57059 whole entry): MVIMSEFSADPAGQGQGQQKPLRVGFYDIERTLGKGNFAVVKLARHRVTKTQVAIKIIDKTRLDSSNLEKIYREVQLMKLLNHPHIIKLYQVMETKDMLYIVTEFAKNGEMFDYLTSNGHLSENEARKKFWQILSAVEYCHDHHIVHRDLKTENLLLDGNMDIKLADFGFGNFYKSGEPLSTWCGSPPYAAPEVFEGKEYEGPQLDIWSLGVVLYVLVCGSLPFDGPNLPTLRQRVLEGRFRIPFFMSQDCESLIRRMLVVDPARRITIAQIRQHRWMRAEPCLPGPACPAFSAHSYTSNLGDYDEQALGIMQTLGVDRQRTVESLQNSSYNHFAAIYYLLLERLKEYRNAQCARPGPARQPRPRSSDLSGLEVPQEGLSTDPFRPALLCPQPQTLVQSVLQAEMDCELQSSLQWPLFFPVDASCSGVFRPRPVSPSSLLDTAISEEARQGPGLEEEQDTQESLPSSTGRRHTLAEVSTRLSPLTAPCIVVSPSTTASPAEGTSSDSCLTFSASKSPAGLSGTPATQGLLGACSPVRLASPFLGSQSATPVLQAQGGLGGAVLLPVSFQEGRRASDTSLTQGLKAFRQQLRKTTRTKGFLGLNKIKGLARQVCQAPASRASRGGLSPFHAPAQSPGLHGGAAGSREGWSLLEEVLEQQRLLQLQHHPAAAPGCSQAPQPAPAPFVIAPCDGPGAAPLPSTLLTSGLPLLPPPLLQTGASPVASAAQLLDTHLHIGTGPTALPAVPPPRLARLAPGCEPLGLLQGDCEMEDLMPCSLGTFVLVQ
# Sequence of Casein kinase I isoform gamma-1 (Homo sapiens) (Q9HCP0 whole entry, looked up, canonical isoform): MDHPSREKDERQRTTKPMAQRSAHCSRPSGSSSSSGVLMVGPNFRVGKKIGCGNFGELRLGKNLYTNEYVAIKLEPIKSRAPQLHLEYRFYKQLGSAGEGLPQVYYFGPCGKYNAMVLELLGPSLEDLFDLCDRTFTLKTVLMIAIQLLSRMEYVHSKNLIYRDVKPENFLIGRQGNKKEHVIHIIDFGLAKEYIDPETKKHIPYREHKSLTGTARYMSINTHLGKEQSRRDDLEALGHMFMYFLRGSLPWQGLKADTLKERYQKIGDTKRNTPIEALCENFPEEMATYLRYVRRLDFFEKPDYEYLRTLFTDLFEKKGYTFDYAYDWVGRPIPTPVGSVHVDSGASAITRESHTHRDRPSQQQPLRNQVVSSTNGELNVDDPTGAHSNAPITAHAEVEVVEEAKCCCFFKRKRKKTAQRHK
# Sequence of Serine/threonine-protein kinase SIK2 (Homo sapiens) (Q9H0K1 whole entry, looked up): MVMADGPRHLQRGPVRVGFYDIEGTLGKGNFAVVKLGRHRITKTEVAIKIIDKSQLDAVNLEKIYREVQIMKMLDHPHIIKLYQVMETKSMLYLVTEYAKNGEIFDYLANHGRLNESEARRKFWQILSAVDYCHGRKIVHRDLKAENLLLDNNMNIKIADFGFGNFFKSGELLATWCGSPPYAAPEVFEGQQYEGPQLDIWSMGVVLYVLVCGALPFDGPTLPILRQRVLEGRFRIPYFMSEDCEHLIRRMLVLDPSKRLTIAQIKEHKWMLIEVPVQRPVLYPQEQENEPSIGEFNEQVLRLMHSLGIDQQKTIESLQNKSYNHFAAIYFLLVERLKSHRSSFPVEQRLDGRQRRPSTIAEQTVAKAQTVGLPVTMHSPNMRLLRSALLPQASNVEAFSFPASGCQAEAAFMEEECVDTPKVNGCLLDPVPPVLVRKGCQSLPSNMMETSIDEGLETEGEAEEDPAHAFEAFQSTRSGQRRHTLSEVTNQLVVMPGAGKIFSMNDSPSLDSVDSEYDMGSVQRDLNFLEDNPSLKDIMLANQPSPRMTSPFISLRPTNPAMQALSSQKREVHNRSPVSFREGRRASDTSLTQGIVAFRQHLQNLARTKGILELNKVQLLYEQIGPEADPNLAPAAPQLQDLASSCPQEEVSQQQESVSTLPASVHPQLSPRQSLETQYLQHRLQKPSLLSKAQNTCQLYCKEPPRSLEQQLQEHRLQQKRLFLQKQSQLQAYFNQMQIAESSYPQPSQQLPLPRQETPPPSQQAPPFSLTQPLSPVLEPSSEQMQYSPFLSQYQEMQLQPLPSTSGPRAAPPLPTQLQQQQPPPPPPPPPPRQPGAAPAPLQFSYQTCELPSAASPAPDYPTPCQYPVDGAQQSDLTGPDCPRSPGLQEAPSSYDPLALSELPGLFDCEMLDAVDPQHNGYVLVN
# Sequence of Serine/threonine-protein kinase pim-2 (Homo sapiens) (Q9P1W9 whole entry, looked up): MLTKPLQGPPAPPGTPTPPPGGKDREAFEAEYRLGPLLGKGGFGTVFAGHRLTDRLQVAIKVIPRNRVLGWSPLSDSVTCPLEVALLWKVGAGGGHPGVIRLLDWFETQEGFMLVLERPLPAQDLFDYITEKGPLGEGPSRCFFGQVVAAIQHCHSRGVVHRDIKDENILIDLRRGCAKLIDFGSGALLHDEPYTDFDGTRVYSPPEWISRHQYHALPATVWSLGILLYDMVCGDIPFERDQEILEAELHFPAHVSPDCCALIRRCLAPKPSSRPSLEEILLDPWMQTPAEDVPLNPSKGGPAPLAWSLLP
SMILES,inhibition [1],inhibition [2],inhibition [3],inhibition [4],inhibition [5],inhibition [6],inhibition [7],inhibition [8],inhibition [9],inhibition [10],inhibition [11],inhibition [12],inhibition [13],inhibition [14],inhibition [15],inhibition [16],inhibition [17],inhibition [18],inhibition [19],inhibition [20]
Cn1c(-c2nonc2N)nc2cnccc21,1.87%,-0.24%,7.16%,1.23%,0.93%,4.82%,8.47%,5.17%,-0.26%,1.34%,7.42%,3.15%,3.81%,2.01%,0.12%,3.34%,6.21%,2.61%,2.68%,2.2%
Cc1ccc(-c2cc3c(NC(=O)C4CC4)ncnc3o2)cc1,1.12%,-0.12%,4.13%,0.83%,0.27%,6.5%,7.93%,-1.22%,3.33%,3.64%,10.1%,3.8%,4.18%,1.75%,0.28%,4.85%,5.25%,3.74%,4.78%,2.32%
CNC(=O)c1sc(-n2cnc3cc(OC)c(OC)cc32)cc1OCc1ccccc1C(F)(F)F,0.56%,-0.77%,-0.33%,1.17%,1.03%,5.73%,11.3%,7.24%,8.75%,1.68%,4.39%,1.24%,1.63%,1.51%,1.01%,0.44%,2.65%,3.33%,3.86%,3.4%
Cc1cc(O)cc(C)c1/C=C/c1cncc(C(=O)OC(C)(C)C)c1,1.55%,-1.42%,2.22%,0.68%,1.6%,18.8%,71.9%,10.5%,12.3%,2.04%,2.33%,2.62%,1.67%,1.48%,1.69%,1.27%,3.48%,2.21%,2.97%,1.74%
Nc1ncnc2occ(-c3ccc(NC(=O)Nc4cc(C(F)(F)F)ccc4F)cc3)c12,0.09% and 1.14%,0.34% and 0.04%,-1.35% and 1.44%,-0.03% and -0.81%,-1.65% and -0.72%,5.31% and -3.84%,6.74% and 3.25%,6.29% and -4.61%,1.48% and -6.22%,0.47% and 0.44%,6.12% and 3.01%,0.74% and -0.54%,-2.13% and 0.25%,0.34% and -1.88%,-2.39% and -1.51%,-0.66% and -1.83%,4.18% and -1.62%,1.37% and -1.43%,5.11% and 0.87%,0.83% and -2.39%
CCOc1ccc2c(-c3ccnc(Nc4cc(OC)cc(C(F)(F)F)c4)n3)cnn2n1,-0.11%,1.13%,1.42%,-0.27%,-0.8%,2.02%,6.72%,-0.16%,2.02%,-0.57%,37%,0.8%,0.89%,0.22%,-0.73%,2.19%,3.91%,-0.62%,1.33%,-0.22%
